# Data: PubChem BioAssay (NCATS)
# Results filed as inconclusive are left out. Entries that show only a call come without a potency. Activity calls are given as the source filed them. Calls come from the whole dose curve; as a rule, active = well fitted inhibition curve with a large enough effect; inconclusive = small, poorly fitted or top-dose-only effect; inactive = flat fitted curve, though single readings scatter.
# Tests used:
# 7G8 = assay: qHTS profiling for inhibitors of Plasmodium falciparum proliferation (AID 504749); note: nearly all actives have a fitted effect of over 60% in size; note: potency is the fitted concentration of half-maximal effect; conditions: P. falciparum in erythrocytes, SYBR Green DNA, 72 h; series mostly up to 12.8 µM
# How it was run: (§1)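 Parasite proliferation within erythrocytes, 72 h exposure. Endpoint: SYBR Green I fluorescence after overnight lysis at room temperature. Controls: 0.29 uM artemisinin, DMSO.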
# ATS189 = assay: as above; conditions: P. falciparum in erythrocytes, SYBR Green DNA, 72 h; series mostly up to 12.8 µM
# How it was run: as §1
# CP215 = assay: as above; conditions: P. falciparum in erythrocytes, SYBR Green DNA, 72 h; series mostly up to 12.8 µM
# How it was run: as §1
# CP217 = assay: as above; conditions: P. falciparum in erythrocytes, SYBR Green DNA, 72 h; series mostly up to 12.8 µM
# How it was run: as §1
# CP247 = assay: as above; conditions: P. falciparum in erythrocytes, SYBR Green DNA, 72 h; series mostly up to 12.8 µM
# How it was run: as §1
# DFO2036 = assay: as above; conditions: P. falciparum in erythrocytes, SYBR Green DNA, 72 h; series mostly up to 12.8 µM
# How it was run: as §1
# DIV14 = assay: as above; conditions: P. falciparum in erythrocytes, SYBR Green DNA, 72 h; series mostly up to 12.8 µM
# How it was run: as §1
# DIV17 = assay: as above; conditions: P. falciparum in erythrocytes, SYBR Green DNA, 72 h; series mostly up to 12.8 µM
# How it was run: as §1
# CP250 = assay: as above; conditions: P. falciparum in erythrocytes, SYBR Green DNA, 72 h; series mostly up to 12.8 µM
# How it was run: as §1
# CP297 = assay: as above; conditions: P. falciparum in erythrocytes, SYBR Green DNA, 72 h; series mostly up to 12.8 µM
# How it was run: as §1
# GB4 = assay: as above; conditions: P. falciparum in erythrocytes, SYBR Green DNA, 72 h; series mostly up to 12.8 µM
# How it was run: as §1
# [1] = target: DNA dC->dU-editing enzyme APOBEC-3G (Homo sapiens) (UniProt Q9HC16); assay: qHTS for inhibitors of Vif-A3G interactions: Validation (AID 588379); conditions: Vif-A3G protein interaction assay; series mostly up to 46.1 µM
# How it was run: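 HeLa cells stably expressing Vif and A3G-eYFP, 700 cells/well, incubated overnight at 37 deg C, then exposed to compound overnight at 37 deg C. Inhibition of Vif-mediated degradation read as increased yellow fluorescence (Ex 488/Em 500-530) by laser-scanning cytometry.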
# Chain of DNA dC->dU-editing enzyme APOBEC-3G (Homo sapiens) (Q9HC16 whole entry, looked up): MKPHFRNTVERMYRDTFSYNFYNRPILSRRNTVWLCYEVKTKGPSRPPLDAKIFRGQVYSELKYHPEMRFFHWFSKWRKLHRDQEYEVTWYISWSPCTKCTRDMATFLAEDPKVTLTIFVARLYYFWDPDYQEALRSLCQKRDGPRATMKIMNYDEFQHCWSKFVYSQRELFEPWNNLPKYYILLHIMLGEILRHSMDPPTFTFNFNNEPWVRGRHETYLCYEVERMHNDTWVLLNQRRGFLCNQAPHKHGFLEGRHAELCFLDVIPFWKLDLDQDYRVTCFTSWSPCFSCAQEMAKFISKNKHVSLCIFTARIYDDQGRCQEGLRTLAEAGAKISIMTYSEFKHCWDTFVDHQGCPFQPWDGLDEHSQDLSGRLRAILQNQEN
compound,measurement,setting,value
CC(C)Oc1ccc2c(=O)cc(-c3ccccc3)oc2c1,Potency,7G8,inactive
same,Potency,ATS189,inactive
same,Potency,CP215,inactive
same,Potency,CP217,inactive
same,Potency,CP247,inactive
same,Potency,DFO2036,inactive
same,Potency,DIV14,inactive
same,Potency,DIV17,inactive
N[C@@H]1C(O)OC(CO)C(O)C1O (some centres undefined),Potency,7G8,inactive
same,Potency,ATS189,inactive
same,Potency,CP217,inactive
same,Potency,CP247,inactive
same,Potency,CP250,inactive
same,Potency,CP297,inactive
same,Potency,DIV17,inactive
CCC(C)C(=O)OC1CC(O)C=C2C=CC(C)C(CCC(O)CC(O)CC(=O)O)C21 (centres undefined),Potency,CP215,inactive
same,Potency,CP217,inactive
same,Potency,CP247,inactive
same,Potency,CP250,inactive
same,Potency,CP297,inactive
same,Potency,DIV14,inactive
same,Potency,DIV17,inactive
same,Potency,GB4,inactive
COC(=O)CCCC[C@@H]1SC[C@@H]2NC(=O)N[C@@H]21,outcome,[1],inactive
CC[C@@]12CCCN3CCc4c(n(c5ccccc45)[C@](O)(C(=O)OC)C1)C32 (some centres undefined),Potency,ATS189,inactive
same,Potency,CP215,inactive
same,Potency,CP217,inactive
same,Potency,CP247,inactive
same,Potency,CP250,inactive
same,Potency,CP297,inactive
same,Potency,DIV14,inactive
same,Potency,GB4,inactive
COC(=O)[C@H]1[C@@H]2C[C@@H]3c4[nH]c5ccccc5c4CCN3C[C@H]2CC[C@H]1O,outcome,[1],inactive
COC1CC(O[C@H]2/C(C)=C/CC3CC(C[C@]4(CCC(C)C(C5CCCCC5)O4)O3)OC(=O)[C@H]3C=C(C)/C(=N/O)C4OC/C(=C\C=C\[C@@H]2C)[C@@]43O)OC(C)C1O (some centres undefined),Potency,7G8,12.6 µM (active)
same,Potency,CP215,inactive
OCC1OC(Oc2cccc3cccnc23)C(O)C(O)C1O (centres undefined),outcome,[1],inactive
CC(=O)[C@]1(O)CCC2C3C=C(Cl)C4=CC(=O)C5CC5[C@@]4(C)C3CC[C@]21C (some centres undefined),Potency,ATS189,inactive
same,Potency,CP215,inactive
same,Potency,CP217,inactive
same,Potency,CP250,inactive
same,Potency,CP297,inactive
same,Potency,DFO2036,inactive
same,Potency,DIV14,inactive
same,Potency,DIV17,inactive
same,Potency,GB4,inactive
COc1ccc(-c2cc(=O)c3c(O)cc(O[C@H]4OC(COC5OC(C)C(O)C(O)[C@H]5O)C(O)C(O)C4O)cc3o2)cc1O (some centres undefined),Potency,7G8,inactive
same,Potency,ATS189,inactive
same,Potency,CP215,inactive
same,Potency,CP217,inactive
same,Potency,CP247,inactive
same,Potency,CP250,inactive
same,Potency,CP297,inactive
same,Potency,DFO2036,inactive
same,Potency,DIV14,inactive
same,Potency,DIV17,inactive
same,Potency,GB4,inactive
CC(=O)O[C@@]1(C(C)=O)CCC2C3CC(C)C4=CC(=O)CC[C@@]4(C)C3CC[C@]21C (some centres undefined),Potency,7G8,7.94 µM (active)
same,Potency,CP215,inactive
same,Potency,CP297,inactive
same,Potency,DIV14,inactive
same,Potency,DIV17,inactive
same,Potency,GB4,inactive
CC1(C)OC2CO[C@]3(COS(N)(=O)=O)OC(C)(C)OC3C2O1 (some centres undefined),Potency,ATS189,inactive
same,Potency,CP215,inactive
same,Potency,CP217,inactive
same,Potency,CP247,inactive
same,Potency,CP250,inactive
same,Potency,CP297,inactive
same,Potency,DIV14,inactive
same,Potency,DIV17,inactive
same,Potency,GB4,inactive
C=Cc1c(C)/c2[n-]/c1=C\c1[n-]c(c(CC)c1C)/C=c1\[n-]c3c(c1C)C(=O)C(C(=O)[O-])C=3c1[n-]c(c(C)c1CCC(=O)[O-])\C=2.[Cu].[Na+].[Na+] (centres undefined),Potency,DFO2036,inactive
C[C@H](CCC(=O)O)[C@H]1CC[C@H]2[C@H]3C(C[C@H](O)[C@]12C)[C@@]1(C)CC[C@@H](O)C[C@H]1C[C@H]3O (some centres undefined),outcome,[1],inactive
CCCCCCCCCc1ccc(OCCOCCOCCOCCOCCOCCOCCOCCOCCO)cc1,Potency,7G8,12.6 µM (active)
same,Potency,CP250,inactive
same,Potency,DFO2036,inactive
CCC1OC(=O)C(C)[C@@H](O[C@H]2C[C@@](C)(OC)C(O)C(C)O2)C(C)[C@@H](O[C@@H]2OC(C)CC(N(C)C)C2O)[C@@](C)(O)CC(C)C(=O)[C@@H](C)C(O)[C@]1(C)O (some centres undefined),Potency,7G8,inactive
same,Potency,ATS189,inactive
same,Potency,CP215,inactive
same,Potency,CP217,inactive
same,Potency,CP247,inactive
same,Potency,CP250,inactive
same,Potency,CP297,inactive
same,Potency,DFO2036,inactive
same,Potency,DIV14,inactive
same,Potency,DIV17,inactive
same,Potency,GB4,inactive
CC[C@H](CC[C@@H](C)C1CC[C@H]2[C@@H]3CC=C4C[C@@H](O)CC[C@]4(C)[C@H]3CC[C@]12C)C(C)C (some centres undefined),outcome,[1],inactive
C=C1CC/C=C(\C)CC[C@@H]2[C@@H]1CC2(C)C,outcome,[1],inactive
